High-throughput results: PubChem, National Center for Advancing Translational Sciences (NCATS)
Apoferritin bind: qHTS Assay for Identification of Novel General Anesthetics | Ferritin light chain (Equus caballus), P02791 | actives 0.074% (n = 350,000) | apoferritin/1-aminoanthracene competitive binding, fluorescence | Potency, µM (highest dose often 77.5 µM), for the others: at the top dose activity change, negative = displacement, hits mostly inhibitors; also: % is scaled to controls: 0 for no effect and ±100 for the full control effect; nearly all actives have a fitted effect of over 20% in size
Target sequence (P02791 2-175 limits assumed): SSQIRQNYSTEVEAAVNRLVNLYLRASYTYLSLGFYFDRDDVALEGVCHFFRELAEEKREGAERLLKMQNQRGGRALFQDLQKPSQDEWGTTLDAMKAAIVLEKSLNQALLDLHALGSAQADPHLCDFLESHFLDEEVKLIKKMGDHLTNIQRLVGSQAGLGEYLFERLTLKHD
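Probe: 1-aminoanthracene (50% saturated, PBS). Protein: horse-spleen apoferritin, 10 uM. Incubation: 10 min, room temperature. Detection: 380 nm excitation, 535 nm emission. Analysis: normalized response, four-parameter Hill.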
HepG2 tox: qHTS for Inhibitors of TGF-b: Cytotox Counterscreen | Potency, µM (top dose mostly 46.1 µM), for the others: at the highest dose activity change, negative = cytotoxicity, most hits filed as cytotoxic | HepG2 CAGA-GFP viability, ATP luminescence, 18 h | AID 588856, 2011 | actives 0.76% (n = 410,000)
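HepG2 CAGA-GFP cells (1000/well, DMEM with 1% FBS) received compound, then TGF-beta at 500 pg/mL final, and were incubated 18 hours at 37 degrees C. Viability was read by CellTiter-Glo luminescence. Media-only wells were set as complete cell-killing and DMSO as no toxicity.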
ATXN2 expr inh: Primary qHTS for Inhibitors of ATXN expression. HEK-293 ATXN2-luciferase reporter, luminescence, 24 h. Potency, µM (doses to about 57 µM), for the others: at the highest dose activity change, negative = inhibition, most hits filed as inhibitors. actives 0.72% (n = 360,000). AID 1745845, 2022; also: % is scaled to controls: 0 for no effect and ±100 for the full control effect; nearly all actives have a fitted effect of over 55% in size
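ATXN2-luciferase reporter cells (luciferase flanked by upstream and downstream ATXN2 gene portions) were treated 24 h at 37 °C with compounds at up to 57 uM. SteadyGlo luminescence gave expression; GF-AFC fluorescence gave viability.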
ATXN viability: Viability Counterscreen for Primary qHTS for Inhibitors of ATXN expression | S2 cells (HEK-293 line with an ATXN2-luciferase reporter) viability, CellTiter-Fluor protease fluorescence, 24 h | Potency, µM (top dose mostly 56.7 µM), hits mostly cytotoxic | actives 0.49% (n = 400,000); also: nearly all actives have a fitted effect of over 40% in size
TGFb inhibitor: qHTS for Inhibitors of TGF-b; HepG2 CAGA-GFP TGF-b/SMAD3 reporter, GFP fluorescence, 18 h; TGF-beta stimulated, 500 pg/mL final; Potency, µM (highest dose often 46.1 µM), for the others: at the top dose activity, negative = inhibition, hits mostly inhibitors; actives 1.2% (n = 410,000); AID 588855, 2011; also: % is scaled to controls: 0 for no effect and ±100 for the full control effect; nearly all actives have a fitted effect of over 65% in size
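HEPG2 CAGA-GFP cells (1000/well, DMEM with 1% FBS) were pre-incubated 2 h at 37 degrees C, given compound by pin tool, then stimulated with TGF-beta at 500 pg/mL final for 18 h before per-cell GFP fluorescence imaging.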
Starred values were filed as active, the others as inactive; i = inactive; ? = inconclusive; / = no result given; ! = a repeat was not active; [ ] = dose if it differs, or a comment. Hits are enriched below; roughly 2.4% of the tested compounds scored in any of these assays. Calls follow the shape of the dose curve; as a rule, active = well fitted curve in the direction sought with a large enough effect; inconclusive = small, poorly fitted or top-dose-only effect, or another doubt; inactive = no such curve, though single readings can be large; an effect the other way counts as inactive or inconclusive. Potency is read from the fitted curve at half-maximal effect.

SMILES | Apoferritin bind | HepG2 tox | ATXN2 expr inh | ATXN viability | TGFb inhibitor
CCCCn1c(NCc2ccccc2O)nc2ccccc21 | -12% | -9% | -12% | ? | -16%
Cc1ccc(-c2nc(=Nc3ccccc3)sn2-c2ccccc2)cc1 | / | 4.5µM* | / | / | 3.5µM*
Cc1ccccc1OCc1n(CC(=O)OC2CC(C)CCC2C(C)C)c2ccccc2[n+]1C (stereo not given) | ? | 16µM* | ? | 25µM* | 7.9µM*
CCSc1ccc2c(c1)N(CCCN1CCN(C)CC1)c1ccccc1S2 | -6%[29.3 µM] | -84% | 1% | i | ?
Cc1cc(Cl)cc(Cl)c1OCCOc1cccc2cccnc12 | ? | -49% | -7% | i | 11µM*
CCn1ccc(NS(=O)(=O)c2ccc(N)cc2)nc1=O | / | / | 1% | i | /
CC1CCC(C(C)C)C(OC(=O)COC(=O)c2ccc(N)cc2)C1 (stereo not given) | -18% | -47% | -21% | i | ?
Cc1ccc2c(c1)CCC2=O | / | 0% | / | / | 3%
CCOc1cc(S(=O)(=O)N2CCN(CC)CC2)ccc1Cl | -5% | 3% | -23% | i | -12%
CN(C)CCNC(=O)COc1ccc(Cl)cc1Cl | -9% | -4% | 3% | i | -17%
C[C@H](CO)N1C[C@H](C)[C@H](CN(C)Cc2ccc(Oc3ccccc3)cc2)Oc2ccc(NC(=O)Nc3cccc4ccccc34)cc2CC1=O | / | -18% | 7% | i | ?
COc1ccc(F)c(Cn2cnc3c(cnn3C(C)(C)C)c2=O)c1Cl | / | 7% | / | / | 3%
Cc1ccc(OCC(=O)Nc2cc(-c3nc4cc(Cl)ccc4o3)ccc2C)c(C)c1 | / | 6% | / | / | -5%
O=C(c1ccc(-c2ccccc2)cc1)N1CCN(c2ccc3c(c2)C2CC3CCN2C(=O)OCc2ccccc2)CC1 (stereo not given) | / | 12% | 4% | i | ?
COc1cccc(/C=N/Nc2ncccc2[N+](=O)[O-])c1OC | -6% | -60% | 3.2µM* | i | -20%
CN(C)c1ccc(C2=Cc3ccccc3C2)cc1 | / | -5% | / | / | ?
Nc1nnc(CCOc2ccc(Cl)cc2)s1 | -15% | -14% | 3% | i | 1%
C=CCN1C(=O)/C(=C\c2ccc(OC(=O)c3ccco3)c(OC)c2)SC1=S | -11% | 3% | / | ? | 36%
CCOc1cc(/C=C2\CN(C)C/C(=C\c3ccc(O)c(OCC)c3)C2=O)ccc1O | 1% | -55% | 3.2µM* | / | ?
COc1ccc(Nc2cc(Cl)nc(N)n2)cc1OC | -9% | 2% | 5% | i | 5%
Fc1cc(F)cc(Nc2nc(Cl)nc(NC3CCCC3)n2)c1 | / | -60% | ? | 25µM* | ?
COCc1ccc(-c2c(-c3ccsc3)sc3ccccc23)cc1 | / | -20% | 1% | i | -1%
Cc1cc(Nc2nnnn2-c2ccccc2)n(-c2ccc(Cl)cc2)n1 | -11% | 2.8µM* | -10% | i | 13µM*
CC[C@@]1([C@@H]2O[C@@H]([C@H]3O[C@@](O)(CO)[C@H](C)C[C@@H]3C)C[C@@H]2C)CC[C@@H]([C@]2(C)CCC3(C[C@H](O)[C@@H](C)[C@@H]([C@@H](C)[C@@H](OC)[C@H](C)C(=O)O)O3)O2)O1 (stereo not given in full) | -5% | / | / | / | /
CCOC(=O)c1ccc(NC(=S)NN)cc1 | -21% | -7% | 15% | i | -20%
SMILES | Apoferritin bind | HepG2 tox | ATXN2 expr inh | ATXN viability | TGFb inhibitor
NC(=S)NN=C1c2ccccc2-c2cc(Br)ccc21 | / | 2% | ? | ? | 2.8µM*
CCN(CC(=O)Nc1ccc(NC(C)=O)cc1)c1ccc(C(F)(F)F)cn1 | -1% | 3.5µM* | 5% | i | 3%
CS[C@H]1SC[C@@H]2C(=O)N(C)[C@H](C(C)C)C(=O)OC[C@H](NC(=O)c3cnc4ccccc4n3)C(=O)N[C@H](C)C(=O)N(C)[C@@H]1C(=O)N(C)[C@H](C(C)C)C(=O)OC[C@H](NC(=O)c1cnc3ccccc3n1)C(=O)N[C@H](C)C(=O)N2C | / | / | 0.011µM* | / | /
CC(C)CNC(=O)C1CCN(S(=O)(=O)c2ccc3c(c2)OCCO3)CC1 | / | -2% | 6% | i | 0%
C(C#CCCCCCCCCC[n+]1ccccc1)#CCCCCCCCCC[n+]1ccccc1 | -20% | -163% | 7.1µM*! | 13µM* | 11µM*
Cc1ccc(C(C[N+](=O)[O-])Sc2ccc(N)cc2)cc1 (stereo not given) | ? | 13µM* | ? | ? | 11µM*
COc1ccc(CNC(=O)CCS(=O)(=O)c2ccc3c(c2)NC(=O)CS3)cc1 | 5% | -3% | 8% | i | 3%
CCOc1cc(/C=N/Nc2ncnc(Cl)c2N)ccc1O | 1% | 0% | 38% | ? | -11%
Cc1[nH]n(-c2ccccc2)c(=O)c1/C=N/O | -17% | -30% | 2% | i | -13%
COc1ccc(C(=O)c2coc3c2C(=O)C(=O)c2ccccc2-3)cc1 | -15% | -33% | -23% | ? | ?
COc1cc(NS(=O)(=O)c2cc(Br)cc3c2N(C(=O)C2CC2)CC3)cc(OC)c1 | -4% | -23% | / | / | 2.2µM*
Cc1ccc(-c2nc(CS(=O)CC(=O)N3CCN(c4cccc(Cl)c4)CC3)c(C)o2)cc1 (stereo not given) | 181% | -13% | / | / | ?
CC(C)(C=O)C1=CC(=O)c2ccccc2C1=O | -3% | -101% | 16µM* | / | ?
COC(=O)[C@H](CCSC)NC(=O)C/C=C\[C@@H](C)CO | -10%[15.3 µM] | / | / | / | /
CCOC(=O)[C@@H](C)N(C(=O)OC(C)(C)C)S(=O)(=O)N(Cc1ccccc1)[C@H](C(=O)OC)C(C)C | / | -31% | -8% | ? | 10µM*!
S=C(Nc1ccccc1Cl)NC1CCN(Cc2ccccc2)CC1 | 3% | -41% | -13% | i | -34%
CC(C)C[C@H]1COc2cc(N(C)CCO)ccc2S(=O)(=O)N1 | / | / | 0% | i | /
COc1ccc(/C=N\NC(=O)COc2ccc(C(C)(C)C)cc2)cc1Cn1nc(C)cc1C | ? | -63% | -38% | i | 5.6µM*
CCOC(=O)CCN1C(=O)[C@H]2[C@H]3[C@H](O)[C@H](O)C/C(=N/OCC(C)C)[C@H]3CC[C@@H]2C1=O | -9%[15.3 µM] | / | / | / | /
Cc1ccnc2cc(Cl)c(Cl)cc12 | / | 0% | / | / | -1%
O=C(O)c1ccc2cc(-c3ccc(O)c(C45CC6CC(CC(C6)C4)C5)c3)ccc2c1 | ? | / | 1.9µM* | / | /
CCS(=O)(=O)c1ccc2oc(SCC(=O)NC3CCCC(C)C3C)nc2c1 (stereo not given) | 50µM* | 19% | -9% | i | 1%
CCN1CCN(c2ccc(Cl)cc2NC(=O)c2ccco2)CC1 | / | -19% | / | i | 19%
CCN1CCN(Cc2ccc(NC(=O)c3ccc(C)c(/C=C/c4cnc(Nc5cc(N6CCNCC6)nc(C)n5)cn4)c3)cc2C(F)(F)F)CC1 | -10% | 18µM* | 13µM*! | i | ?
O=C(OCn1ncc(Br)c(Br)c1=O)c1ccc(F)cc1 | ? | 10µM* | 7.9µM* | 14µM* | 11µM*
COc1ccc(CN2CCN(Cc3ccccc3F)CC2)cc1OC | 0% | 24% | / | i | -7%
